From PubChem BioAssay
A selection: hits, their analogues and other compounds. The true share with any hit is near 2.4%.
D2 antagonist – HTS Assay for Allosteric Antagonists of the Human D2 Dopamine Receptor: Primary Screen for Antagonists; HEK293 TREx D2 cells, calcium flux, dopamine EC80; actives 2% (n = 340,000); inhibition, % at 10 µM; D(2) dopamine receptor (Homo sapiens), P14416; in the data active = inhibition above about 30%; inactive = below that, where a call was filed
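Calcium mobilization kinetics were recorded at 1 s intervals in tetracycline-induced HEK293 T-REx D2 cells, first for 180 s after compound addition and then 180 s after EC80 dopamine.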
D2 PAM-1 – Beta-Arrestin HTS for Positive Allosteric Modulators of the Human D2 Dopamine Receptor: Potentiators; D(2) dopamine receptor (Homo sapiens), P14416; DiscoveRx D2 beta-arrestin cells, luminescence, 90 min; 100% = 57 uM dopamine signal; potentiation, % (no concentration beside the values); actives 0.23% (n = 360,000); in the data active = potentiation above about 50%; inconclusive = mostly about 30% to 49%
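PathHunter D2 cells, attached overnight at 37 deg C, received compound in DMSO plus dopamine at EC20 (50 nM final) for 90 min at 37 deg C. Beta-arrestin recruitment was read as luminescence after 1 h with detection reagent at ambient temperature.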
D2 ag-1 – Beta-Arrestin HTS for Positive Allosteric Modulators of the Human D2 Dopamine Receptor: Agonists | D(2) dopamine receptor (Homo sapiens), P14416 | DiscoveRx PathHunter D2 beta-arrestin, luminescence, 90 min; 100% = 57 uM dopamine signal | activation, % (no concentration beside the values) | actives 0.084% (n = 360,000); in the data active = activation above about 40%; inconclusive = between about 15% and that limit
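DiscoveRx PathHunter D2 beta-arrestin cells (2,100/well) attached overnight, then compound-stimulated 90 min at 37 C in HBSS/10 mM HEPES/0.1% Tween-20 buffer; beta-galactosidase complementation read by luminescence after 1 h at ambient temperature. Dopamine 57 uM final (EC100) as control.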
D2 ag-2 – HTS Assay for Allosteric Agonists of the Human D2 Dopamine Receptor: Primary Screen for Agonists; D(2) dopamine receptor (Homo sapiens), P14416; HEK293 T-REx D2 cells, calcium flux agonist mode; activation, % at 2 µM; actives 0.53% (n = 340,000); AID 485358, 2010;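 active = activation over 3 SD above normal in the single-dose calcium agonist read, cut at about 30% in these data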
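HEK293 Trex D2 cells, tetracycline-induced, o/n 30 C 5% CO2; no-wash Ca dye, RT 30–90 min; 10-cycle baseline, 23 nl cpd added, kinetic Ca read 180 s; agonist hits = positive Ca response.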
D2 PAM-2 – HTS Assay for Positive Allosteric Modulators of the Human D2 Dopamine Receptor: Primary Screen for Potentiators | D(2) dopamine receptor (Homo sapiens), P14416 | HEK293 T-REx D2, calcium flux, EC20 dopamine potentiation | potentiation, % at 10 µM | actives 0.34% (n = 340,000) | AID 485347, 2010;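 active = potentiation over 3 SD above the plate norm, cut at about 30% in these data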
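Calcium flux readout, no-wash dye, 1 read/s. Inducible HEK293 Trex D2 line, overnight 30 C. Compound alone 180 s (agonist flags), then EC20 dopamine, another 180 s to score potentiation.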
D3 arrestin ag – qHTS of D3 Dopamine Receptor Agonist: D3 Dopamine Receptor B-arrestin Agonist Confirmatory Assay | shares compounds with D2 ag-2 | DiscoveRx D3 beta-arrestin cells, luminescence, 90 min | Potency, µM (highest dose often 76.9 µM), actives largely listed as activators | actives 4% (n = 2,300) | AID 720506, 2013; also: nearly all actives have a fitted effect of over 70% in size
Target sequence (P35462 whole entry, looked up): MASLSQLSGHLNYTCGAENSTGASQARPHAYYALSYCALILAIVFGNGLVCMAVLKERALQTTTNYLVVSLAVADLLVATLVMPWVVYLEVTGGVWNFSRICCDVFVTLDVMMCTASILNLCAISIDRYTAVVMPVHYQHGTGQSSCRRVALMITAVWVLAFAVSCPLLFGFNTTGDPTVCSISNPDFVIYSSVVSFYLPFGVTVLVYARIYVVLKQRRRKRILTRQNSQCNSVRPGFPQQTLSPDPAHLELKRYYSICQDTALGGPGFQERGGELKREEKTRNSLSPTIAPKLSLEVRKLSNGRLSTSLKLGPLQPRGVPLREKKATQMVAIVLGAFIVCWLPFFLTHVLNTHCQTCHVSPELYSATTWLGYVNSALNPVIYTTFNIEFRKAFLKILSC
D2 ag-3 – qHTS of D3 Dopamine Receptor Agonist: D2 Dopamine Receptor B-arrestin Agonist Counterscreen; shares compounds with D2 ag-2; DiscoveRx PathHunter D2 beta-arrestin, luminescence, 90 min; response scale: percent relative to full dopamine signal; Potency, µM (top dose mostly 76.9 µM), hits mostly activators; actives 5.9% (n = 2,300); AID 720507, 2013; also: nearly all actives have a fitted effect of over 70% in size
Of the large screens only hits and unclear results are named; the others gave an inactive call (follow-up assays come after a bar, where shown); ! = repeats disagree. Unless noted, calls follow the shape of the dose curve; as a rule, active = well fitted activation curve with a large enough effect; inconclusive = small, poorly fitted or top-dose-only effect; inactive = flat fitted curve, though single readings scatter.

Oc1c(CN2CCN(c3ccccn3)CC2)cc(Cl)c2cccnc12	D2 antagonist 89, D2 ag-2 83 | D3 arrestin ag inactive | D2 ag-3 inconclusive
COc1ccc(OC)c(NC(=O)c2cnn(-c3ccc(C)cc3)c2C2CCNCC2)c1	none (no result: D2 antagonist, D2 PAM-1, D2 ag-1)
COc1cc(C=NCC2OCCc3ccccc32)cc(OC)c1 (stereo not drawn)	D2 ag-2 42 | D3 arrestin ag inactive | D2 ag-3 inactive
COc1cc(CNCCCN2CCOCC2)ccc1OCC(=O)NC(C)(C)C	none
Cc1ccc(S(=O)(=O)N2CCOC2CNC(=O)C(=O)NCc2ccc3c(c2)OCO3)cc1 (stereo not drawn)	D2 antagonist 66 | D3 arrestin ag inactive | D2 ag-3 inactive
COc1ccc(NS(=O)(=O)c2cccc(C(=O)N3CCC3)c2)cc1	none | D3 arrestin ag inactive | D2 ag-3 inactive
Cc1cc(NC(=O)c2cccs2)ncc1NC(=O)c1cccc(F)c1	none
COc1ccc(Br)cc1CN1CCN(C(=O)c2ccco2)CC1	none (no result: D2 antagonist, D2 ag-2, D2 PAM-2) | D3 arrestin ag inactive | D2 ag-3 inactive
CCCCN(C)C(=O)c1nc2ccccn2c1CN1CCN(c2ccccn2)CC1	D2 ag-2 52.6 | D3 arrestin ag inactive | D2 ag-3 inactive
COC(=O)c1cc2oc(C)cc2n1Cc1cccc(Cl)c1	none (no result: D2 antagonist, D2 PAM-1, D2 ag-1, D2 ag-2)
Cc1ccc(SCC(=O)NCc2ccco2)cc1	none
OC(CNCc1ccccc1)c1ccccc1 (stereo not drawn)	none
Nc1nc2ccccc2n1/N=C/c1ccc([N+](=O)[O-])s1	none | D3 arrestin ag inconclusive | D2 ag-3 inactive
COc1ccc(C)cc1NC(=O)CN1CCN(c2ccccn2)CC1	D2 ag-2 53.1 | D3 arrestin ag inactive | D2 ag-3 inactive
Cc1ccc2c(c1)[nH]c1c(N3CCN(Cc4ccccc4)CC3)ncnc12	none
COc1cccc(CC(=O)OCC(=O)NC(C)c2ccc(F)cc2)c1 (stereo not drawn)	none | D3 arrestin ag inactive | D2 ag-3 inactive
CCn1cc2nc(SCC(=O)Nc3ccccc3C(F)(F)F)n(Cc3ccc(C)cc3)c(=O)c2n1	none (no result: D2 antagonist, D2 PAM-1, D2 ag-1)
OCC[C@H]1C[C@@H](O)[C@H](O)[C@@]2(Cc3ccccc3CO2)O1	none | D3 arrestin ag inactive | D2 ag-3 inactive
Cc1ccc(S(=O)(=O)N2CCCN(Cc3nc4ccccc4c(=O)[nH]3)CC2)cc1	none
O=C(c1ccco1)N1CCN=C1SCc1c(F)cccc1Cl	D2 ag-2 37 | D3 arrestin ag inactive | D2 ag-3 inactive
CC(NS(=O)(=O)c1ccc(OCC(=O)N2CCOCC2)c(Cl)c1)c1ccccc1 (stereo not drawn)	none
O=C1CSc2ccc(C(=O)NCC(c3ccco3)N3CCCCC3)cc2N1 (stereo not drawn)	D2 antagonist 35.8
CCc1ccc2c(CC(=O)NNC(=O)c3ccncc3)coc2c1	none | D3 arrestin ag inactive | D2 ag-3 inactive
CSCCCN1CC[C@@H](N2CCN(c3ccccc3F)CC2)[C@H](O)C1	D2 antagonist 79, D2 ag-1 inconclusive, D2 ag-2 76 | D3 arrestin ag inactive | D2 ag-3 inconclusive
COC(=O)c1ccc(NC(=O)CCc2c(C)nn(-c3ccc(N4CCCCC4)nn3)c2C)cc1	none (no result: D2 antagonist, D2 PAM-1, D2 ag-1, D2 ag-2)
Oc1ccc(C2CNCc3sccc32)cc1O (stereo not drawn)	D2 antagonist 96, D2 PAM-1 71, D2 ag-1 63, D2 ag-2 84 | D3 arrestin ag 3.5µM | D2 ag-3 2.8µM
O=C(CN(Cc1ccc(F)cc1)C(=O)CNS(=O)(=O)c1ccc(F)cc1)NCC1CCCO1 (stereo not drawn)	none | D3 arrestin ag inactive | D2 ag-3 inactive
CC(NC(=O)COc1ccccc1)C(=O)N1CCN(c2ccccc2)CC1 (stereo not drawn)	none
COc1ccc(C=NCC2OCCc3ccccc32)cc1OC (stereo not drawn)	D2 ag-2 47 | D3 arrestin ag inactive | D2 ag-3 inactive
CC1CN(C(=O)c2ccc(NS(=O)(=O)c3cccc(Cl)c3)cc2)CC(C)O1 (stereo not drawn)	none | D3 arrestin ag inactive | D2 ag-3 inactive
CC(=O)NCCC(=O)Nc1cc(S(=O)(=O)N2CCCCC2)ccc1N1CCCCC1	none | D3 arrestin ag inactive | D2 ag-3 inactive
Clc1ccc(-c2ccc(/C=N/Nc3nncc(-c4ccccc4)n3)o2)cc1	none
FC(F)(F)c1ccc(Cl)c(NC2=NCCCCC2)c1	D2 ag-2 53 | D3 arrestin ag inactive | D2 ag-3 inactive
CCCN1C(=O)C(Cc2nc3ccccc3c(=O)n2CC)c2ccccc21 (stereo not drawn)	none (no result: D2 antagonist, D2 PAM-1, D2 ag-1, D2 PAM-2)
CCCOc1ccc(C(=O)NNC(=S)NC(=O)c2ccco2)cc1	D2 ag-2 34 | D3 arrestin ag inactive | D2 ag-3 inactive
COc1cccc(-c2nc(CS(=O)(=O)CC(=O)NC3CC3)c(C)o2)c1	none
C=CCNCc1cccn1-c1ccccc1	none | D3 arrestin ag inactive | D2 ag-3 inactive
O=C(/C=C/c1ccccc1[N+](=O)[O-])NNC(=O)c1ccncc1	none | D3 arrestin ag inactive | D2 ag-3 inactive
COc1ccc(Nc2ncc3c(n2)CC(c2ccc(OC)cc2)CC3=O)cc1 (stereo not drawn)	none (no result: D2 PAM-2)
Cc1ccc(NC(=O)C(C)n2nnc3sc4c(c3c2=O)CCCC4)cc1Cl (stereo not drawn)	none (no result: D2 antagonist, D2 PAM-1, D2 ag-1)
Cc1cc(-c2cccs2)c2c(N)c(C(=O)c3ccc4c(c3)OCO4)sc2n1	D2 ag-2 41 | D3 arrestin ag inactive | D2 ag-3 inactive
CC(C)Cn1c(=O)c2sccc2n2c(CCCC(=O)Nc3ccc(Cl)cc3)nnc12	none (no result: D2 antagonist, D2 PAM-1, D2 ag-1)
O=C1CC(c2ccccc2)CN1C(=O)c1cccnc1 (stereo not drawn)	none
CCCn1c2ccccc2c2cnn(CC(=O)NCCCN3CCN(c4ccccc4)CC3)c(=O)c21	D2 antagonist 88 | D3 arrestin ag inactive | D2 ag-3 inactive
C=CCc1cc(C)ccc1OCC(O)CN1CCN(c2ccccc2)CC1 (stereo not drawn)	D2 antagonist 79.9, D2 ag-2 61.9 | D3 arrestin ag 0.631µM | D2 ag-3 inactive
